Results taken from ChEMBL document CHEMBL3988442, “University of Dundee, Small-Polar-MMV Screening Library” (2021).
For some assays here: Potency and affinity values are given separately.

What was measured:
Parameters in all cases: scale not given: direction of the effect not stated beside the values
[1] = target: Protein translocase subunit SecA (Escherichia coli (strain K12)) (UniProt P10408); assay: Assay to Identify E. coli SecA ATPase Inhibitors; assay type: functional; details: 30 µM
[2] = target: T1, Ubiquitin-activating enzyme e1, putative (Leishmania donovani (strain BPK282A1)) (UniProt E9BSI1); assay: Leishmania donovani Ubiquitin Activating Enzyme (LdE1); assay type: functional; details: 30 µM
T1 sequence (whole entry): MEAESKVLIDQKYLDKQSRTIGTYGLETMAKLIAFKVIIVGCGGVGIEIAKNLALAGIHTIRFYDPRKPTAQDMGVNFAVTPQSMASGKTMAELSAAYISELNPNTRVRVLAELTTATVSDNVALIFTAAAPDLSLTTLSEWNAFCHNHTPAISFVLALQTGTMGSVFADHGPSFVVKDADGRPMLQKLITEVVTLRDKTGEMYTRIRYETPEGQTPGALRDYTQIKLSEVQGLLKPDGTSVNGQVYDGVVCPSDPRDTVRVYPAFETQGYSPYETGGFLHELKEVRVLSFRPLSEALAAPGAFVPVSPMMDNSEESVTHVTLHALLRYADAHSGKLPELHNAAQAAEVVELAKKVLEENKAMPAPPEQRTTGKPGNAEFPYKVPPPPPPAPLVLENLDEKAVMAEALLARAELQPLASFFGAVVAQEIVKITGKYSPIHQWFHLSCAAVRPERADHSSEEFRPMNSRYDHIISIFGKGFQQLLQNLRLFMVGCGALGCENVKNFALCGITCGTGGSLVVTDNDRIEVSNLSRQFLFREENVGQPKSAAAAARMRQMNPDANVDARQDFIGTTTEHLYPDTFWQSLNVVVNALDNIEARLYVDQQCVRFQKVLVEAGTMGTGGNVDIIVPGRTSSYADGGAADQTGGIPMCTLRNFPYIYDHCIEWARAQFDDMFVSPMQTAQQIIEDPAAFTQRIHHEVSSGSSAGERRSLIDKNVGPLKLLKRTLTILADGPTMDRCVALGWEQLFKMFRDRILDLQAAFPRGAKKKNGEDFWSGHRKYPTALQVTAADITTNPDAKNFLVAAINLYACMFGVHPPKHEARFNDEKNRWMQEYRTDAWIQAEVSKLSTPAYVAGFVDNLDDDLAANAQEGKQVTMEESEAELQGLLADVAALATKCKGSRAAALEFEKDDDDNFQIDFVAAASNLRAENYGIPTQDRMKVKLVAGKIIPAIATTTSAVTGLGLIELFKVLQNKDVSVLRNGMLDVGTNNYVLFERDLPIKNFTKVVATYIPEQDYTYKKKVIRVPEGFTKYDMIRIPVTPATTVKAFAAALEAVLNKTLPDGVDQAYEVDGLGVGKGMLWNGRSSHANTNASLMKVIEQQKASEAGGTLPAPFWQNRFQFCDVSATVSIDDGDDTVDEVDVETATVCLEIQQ

[3] = target: AMP-activated protein kinase, AMPK (Homo sapiens) (UniProt P54646+O43741+P54619+Q9UGJ0+Q9Y478+Q13131+Q9UGI9); assay: AMP-dependent Kinase enzyme assay. An in vitro enzyme assay that detects ADP turnover that is directly proportional to AMPK activity. This uses naive AMPK that is activated during the assay with MK-8722; assay type: functional; details: 30 µM
[4] = target: Sialic acid-binding Ig-like lectin 9 (Homo sapiens) (UniProt Q9Y336); assay: Hs-Siglec9 ALPHAscreen SOP 20170721; details: 10 µM
Chain of Sialic acid-binding Ig-like lectin 9 (Homo sapiens) (Q9Y336 whole entry): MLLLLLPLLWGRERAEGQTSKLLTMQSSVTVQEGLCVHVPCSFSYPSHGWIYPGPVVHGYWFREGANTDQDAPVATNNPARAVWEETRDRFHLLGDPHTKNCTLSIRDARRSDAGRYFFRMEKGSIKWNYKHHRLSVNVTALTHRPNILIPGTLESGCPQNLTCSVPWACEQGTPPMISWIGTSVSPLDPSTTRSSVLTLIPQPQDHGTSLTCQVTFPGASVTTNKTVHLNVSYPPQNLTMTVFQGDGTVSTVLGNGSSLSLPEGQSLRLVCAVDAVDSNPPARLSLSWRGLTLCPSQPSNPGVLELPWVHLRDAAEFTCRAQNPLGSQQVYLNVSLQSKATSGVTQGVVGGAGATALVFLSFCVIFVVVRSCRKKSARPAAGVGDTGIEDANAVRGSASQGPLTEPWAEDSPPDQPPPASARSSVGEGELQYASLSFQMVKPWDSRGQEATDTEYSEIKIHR

[5] = test system: Trypanosoma cruzi; assay: Trypanosoma cruzi phosphomannomutase and mannose-1-phosphate guanylyltransferase assay; assay type: functional; details: 10 µM
[6] = target: T2, Arginase-2, mitochondrial (Homo sapiens) (UniProt P78540); assay: in vitro enzyme assay to detect the production of urea directly proportional to the activity of Arginase II; assay type: functional; details: 33.3 µM; note: in the data most compounds retested in dose-response had high values
T2 sequence (whole entry): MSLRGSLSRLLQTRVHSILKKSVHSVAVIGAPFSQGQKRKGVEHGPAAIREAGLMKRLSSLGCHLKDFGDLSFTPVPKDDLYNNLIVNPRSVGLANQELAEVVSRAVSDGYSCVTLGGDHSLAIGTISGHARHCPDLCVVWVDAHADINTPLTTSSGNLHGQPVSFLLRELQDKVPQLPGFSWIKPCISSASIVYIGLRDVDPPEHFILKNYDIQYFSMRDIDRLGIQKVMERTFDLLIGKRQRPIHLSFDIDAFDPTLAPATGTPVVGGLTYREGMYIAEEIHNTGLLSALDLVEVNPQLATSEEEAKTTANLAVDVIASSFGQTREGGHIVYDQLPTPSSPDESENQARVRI

[7] = target: T3, Proteasome subunit beta (Trypanosoma cruzi) (UniProt O96673); assay: Trypanosoma cruzi proteasome chymotrypsin-like activity (TcProtChymo) assay.; note: in the data most compounds retested in dose-response had high values; assay type: functional; details: 9.37 µM
T3 sequence (whole entry): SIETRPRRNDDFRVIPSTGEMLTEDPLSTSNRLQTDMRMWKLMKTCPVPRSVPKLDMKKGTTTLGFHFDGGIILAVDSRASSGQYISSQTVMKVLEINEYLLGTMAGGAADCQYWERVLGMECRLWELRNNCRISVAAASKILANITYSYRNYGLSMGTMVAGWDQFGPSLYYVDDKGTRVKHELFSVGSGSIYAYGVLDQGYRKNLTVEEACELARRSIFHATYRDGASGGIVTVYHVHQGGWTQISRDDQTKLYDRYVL

[8] = organism: Homo sapiens; assay: To identify inhibition of the IFN signalling (Jak-Stat) pathway via expression of an eGFP reporter gene under the control of an IFN-stimulated response element (ISRE) containing MxA promoter.; assay type: functional; details: 30 µM
[9] = target: T4, Tyrosyl-tRNA synthetase, putative (Trypanosoma cruzi (strain CL Brener)) (UniProt Q4DSP6); assay: Trypanosoma cruzi tyrosyl tRNA synthetase (TcYRS) _High Tyrosine SOP; assay type: functional; details: 30 µM; note: in the data most compounds retested in dose-response had high values
T4 sequence (whole entry): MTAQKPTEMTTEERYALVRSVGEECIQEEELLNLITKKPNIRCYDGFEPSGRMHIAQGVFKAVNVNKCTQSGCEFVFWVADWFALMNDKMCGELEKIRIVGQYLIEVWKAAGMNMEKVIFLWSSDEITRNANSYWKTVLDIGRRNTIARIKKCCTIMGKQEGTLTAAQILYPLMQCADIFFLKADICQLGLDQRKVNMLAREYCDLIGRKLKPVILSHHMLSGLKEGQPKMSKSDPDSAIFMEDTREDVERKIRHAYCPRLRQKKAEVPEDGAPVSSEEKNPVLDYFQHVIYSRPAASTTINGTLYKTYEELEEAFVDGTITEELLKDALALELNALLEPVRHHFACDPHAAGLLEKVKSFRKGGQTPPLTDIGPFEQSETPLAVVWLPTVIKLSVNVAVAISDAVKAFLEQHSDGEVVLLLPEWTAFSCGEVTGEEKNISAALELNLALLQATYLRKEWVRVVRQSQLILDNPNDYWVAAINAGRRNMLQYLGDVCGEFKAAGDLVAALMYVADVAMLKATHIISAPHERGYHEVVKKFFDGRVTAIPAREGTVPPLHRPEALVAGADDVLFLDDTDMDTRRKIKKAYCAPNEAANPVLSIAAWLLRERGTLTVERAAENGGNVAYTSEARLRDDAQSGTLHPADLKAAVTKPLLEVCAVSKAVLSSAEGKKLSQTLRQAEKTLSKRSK

[10] = target: T4, Tyrosyl-tRNA synthetase, putative (Trypanosoma cruzi (strain CL Brener)); assay: Trypanosoma cruzi tyrosyl tRNA synthetase (TcYRS) SOP; assay type: functional; details: 30 µM
[11] = target: Chromo domain-containing protein 1 (Saccharomyces cerevisiae (strain ATCC 204508 / S288c) (Baker's yeast)) (UniProt P32657); assay: ScCHD-1 Enzyme Inhibition Assay; assay type: functional; details: 30 µM; note: in the data most compounds retested in dose-response had high values
Chain of Chromo domain-containing protein 1 (Saccharomyces cerevisiae (strain ATCC 204508 / S288c) (Baker's yeast)) (P32657 whole entry, the tested form may be a part): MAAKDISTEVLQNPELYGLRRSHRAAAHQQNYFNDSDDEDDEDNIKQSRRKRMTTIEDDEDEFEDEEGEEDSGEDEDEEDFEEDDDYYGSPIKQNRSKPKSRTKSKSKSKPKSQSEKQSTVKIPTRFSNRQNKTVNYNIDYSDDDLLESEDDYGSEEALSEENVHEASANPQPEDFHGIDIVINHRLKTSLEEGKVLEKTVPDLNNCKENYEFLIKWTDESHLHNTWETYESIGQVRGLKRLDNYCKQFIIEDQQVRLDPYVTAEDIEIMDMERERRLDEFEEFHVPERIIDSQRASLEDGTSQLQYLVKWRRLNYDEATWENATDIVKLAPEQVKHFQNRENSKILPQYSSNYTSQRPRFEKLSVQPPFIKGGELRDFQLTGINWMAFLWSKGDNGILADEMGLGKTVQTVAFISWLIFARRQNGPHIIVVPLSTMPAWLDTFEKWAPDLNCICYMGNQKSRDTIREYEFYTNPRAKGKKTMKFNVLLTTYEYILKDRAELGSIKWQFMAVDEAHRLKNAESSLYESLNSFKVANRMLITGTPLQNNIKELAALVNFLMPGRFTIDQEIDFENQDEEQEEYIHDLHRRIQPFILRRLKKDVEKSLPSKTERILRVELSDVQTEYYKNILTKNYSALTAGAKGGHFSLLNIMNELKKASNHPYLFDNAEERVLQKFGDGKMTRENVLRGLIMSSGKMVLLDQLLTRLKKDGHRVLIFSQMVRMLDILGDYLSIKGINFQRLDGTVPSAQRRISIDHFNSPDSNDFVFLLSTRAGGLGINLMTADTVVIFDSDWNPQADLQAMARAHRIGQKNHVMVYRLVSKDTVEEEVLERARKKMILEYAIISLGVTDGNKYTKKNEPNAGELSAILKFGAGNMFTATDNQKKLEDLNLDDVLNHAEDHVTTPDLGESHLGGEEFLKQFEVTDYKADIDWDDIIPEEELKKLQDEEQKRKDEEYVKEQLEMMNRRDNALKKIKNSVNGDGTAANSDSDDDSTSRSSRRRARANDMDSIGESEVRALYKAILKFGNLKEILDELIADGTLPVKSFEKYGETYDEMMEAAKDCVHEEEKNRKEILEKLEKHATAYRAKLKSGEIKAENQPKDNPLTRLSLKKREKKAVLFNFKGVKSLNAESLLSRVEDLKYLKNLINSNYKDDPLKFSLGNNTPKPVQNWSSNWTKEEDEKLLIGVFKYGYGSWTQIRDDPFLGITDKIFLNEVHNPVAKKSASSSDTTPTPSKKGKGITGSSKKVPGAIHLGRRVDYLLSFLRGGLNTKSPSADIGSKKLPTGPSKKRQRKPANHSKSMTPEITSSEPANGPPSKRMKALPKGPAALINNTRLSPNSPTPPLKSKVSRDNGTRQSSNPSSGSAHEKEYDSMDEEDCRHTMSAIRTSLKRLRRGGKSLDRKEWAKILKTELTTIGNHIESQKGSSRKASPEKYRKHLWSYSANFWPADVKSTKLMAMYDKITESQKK

Chain of Protein translocase subunit SecA (Escherichia coli (strain K12)) (P10408 whole entry): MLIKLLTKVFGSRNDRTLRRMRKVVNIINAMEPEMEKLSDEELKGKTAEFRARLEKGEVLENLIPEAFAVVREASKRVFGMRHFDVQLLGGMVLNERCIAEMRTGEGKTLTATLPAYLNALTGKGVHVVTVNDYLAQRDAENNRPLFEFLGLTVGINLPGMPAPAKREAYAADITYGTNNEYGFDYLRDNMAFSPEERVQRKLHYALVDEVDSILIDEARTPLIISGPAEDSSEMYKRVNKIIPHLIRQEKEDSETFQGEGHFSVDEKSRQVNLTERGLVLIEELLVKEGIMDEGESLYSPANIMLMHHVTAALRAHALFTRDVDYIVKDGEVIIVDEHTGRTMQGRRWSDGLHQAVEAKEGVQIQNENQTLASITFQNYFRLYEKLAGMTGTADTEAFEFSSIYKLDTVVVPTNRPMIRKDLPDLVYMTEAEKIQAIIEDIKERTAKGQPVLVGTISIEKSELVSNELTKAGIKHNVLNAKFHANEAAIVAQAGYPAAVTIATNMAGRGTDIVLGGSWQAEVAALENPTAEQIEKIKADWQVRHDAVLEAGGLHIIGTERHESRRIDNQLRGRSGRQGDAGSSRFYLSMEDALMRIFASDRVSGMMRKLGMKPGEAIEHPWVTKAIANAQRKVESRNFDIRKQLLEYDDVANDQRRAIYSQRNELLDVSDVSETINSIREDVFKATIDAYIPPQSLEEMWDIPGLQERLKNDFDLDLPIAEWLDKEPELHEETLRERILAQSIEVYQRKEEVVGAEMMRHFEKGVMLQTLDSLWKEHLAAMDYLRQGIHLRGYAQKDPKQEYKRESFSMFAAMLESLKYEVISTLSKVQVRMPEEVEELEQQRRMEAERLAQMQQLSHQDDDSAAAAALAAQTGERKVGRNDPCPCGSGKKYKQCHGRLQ

Structure (SMILES) | Percent Effect [1] [%] | Percent Effect [2] [%] | Percent Effect [3] [%] | Percent Effect [4] [%] | Percent Effect [5] [%] | Percent Effect [6] [%] | Percent Effect [7] [%] | Percent Effect [8] [%] | Percent Effect [9] [%] | Percent Effect [10] [%] | Percent Effect [11] [%]
Cc1nn(C)c(Cl)c1C1CCCN1CCc1ccccn1 (configuration not stated) | 3.64 | -3.8 | 12.3 | 1.51 | -1.74 | 7.53 | 5.83 | 4.77 | -1.04 | 2.53 | -11.7
CCc1ccccc1-n1cc(O)c(C(=O)N2CCCCC2)n1 | -2.01 | -29.7 | 5.9 | -1.13 | -4.36 | 0.185 | 4.85 | 20.6 | -23.8 | -45.1 | 2
O=C(NCc1nnc2n1CCCC2)N1CCc2ccccc2C1 | -3.86 | 11.4 | -3.15 | 2.59 | -4 | 4.09 | 4.63 | 4.93 | 1.04 | 12.7 | -7.99
O=C(CCC1CCCC1)NCCn1nc(C2CCNC2)c2nccnc21 (configuration not stated) | -2.79 | 12.2 | -13.6 | -8.06 | -6.52 | -5.34 | 17.6 | 23.6 | -3.23 | -3.9 | -19.5
O=C(CCCOc1ccc(F)cc1F)N1CCCC1Cn1cccn1 (configuration not stated) | -7.68 | 15.8 | -5.85 | 17.7 | 4.01 | 1.8 | 8.38 | 9.96 | 5.42 | 16.1 | -6.65
Cn1ccnc1CC1CCCN(C(=O)Nc2cccn(C)c2=O)C1 (configuration not stated) | -3.36 | 5.41 | -17.1 | 6.3 | 2.93 | 27.9 | 12.9 | 4.41 | 8.91 | 13.4 | -5.06
CCc1nnsc1C(=O)N1CCCN(Cc2nccn2C)CC1 | -2.29 | -96.1 | 4.85 | 9.93 | 3.04 | 0.632 | 2.18 | 3.59 | 1.91 | -2.35 | -8.53
CN(C(=O)c1cccc(C(=O)NS(C)(=O)=O)c1)c1ccccc1 | -5.66 | 15.6 | 1.54 | 14.7 | 6.98 | -24.8 | 16.5 | 4.53 | 6.45 | 13.6 | -2.26
O=C(NCCN1CCNCC1)c1c(O)c2ccccc2[nH]c1=O | 1.56 | 12 | 11 | -7.32 | -9.23 | -14.3 | 20.1 | 26.5 | 0 | 5.13 | -9.61
CCCN(C)C(=O)c1ccc2c(c1)[nH]c(=O)n2CCOCC | -5.32 | 2.7 | -7.14 | 42 | 8.11 | 2.38 | 9.65 | -3.55 | 2.65 | 17.1 | -9.7
CN(Cc1ccco1)[C@@H]1CN(C(=O)c2ccnnc2)C[C@@H]2CCCO[C@@H]21 | -2.86 | 2.74 | -3.12 | 2.33 | 4.76 | 2.4 | 0.77 | -17.3 | 2.08 | 8.64 | 1.23
Cc1cc(N2CCCN(C(=O)Cc3ccc(O)c(Cl)c3)CC2)ccn1 | -3.42 | 13.7 | -3.37 | 6.51 | 2.18 | 0.399 | 22.2 | -10.9 | 8.33 | 18.5 | -1.79
O=C(c1cc(=O)[nH]c(=O)[nH]1)N1CCCCC1c1ccc(F)cc1 (configuration not stated) | 1.51 | 4.17 | 0.748 | -6.89 | -3.21 | 3.97 | 16.8 | -0.138 | 5.26 | 2.56 | -2.94
CC(OCC(F)(F)F)C(=O)N1CCCCC1 (configuration not stated) | -5.31 | 0 | -0.316 | -2.51 | -0.783 | -2.27 | -1.77 | 19.4 | 1.07 | 2.5 | 0.868
O=C(NCC1CCOC1)c1csc(-c2ccco2)n1 (configuration not stated) | -2.71 | 13 | -3.93 | -0.826 | 5.24 | -1.07 | 13.8 | 13.5 | 7.77 | 21.9 | -8.51
CC(=O)N1CCCCC1c1nc(N)ncc1-c1ccccc1 (configuration not stated) | -3.36 | 13.3 | 9.28 | -4.89 | 5.32 | 19.8 | 6.78 | 8.42 | 6.38 | 14.1 | -3.68
CC(=O)N1[C@H](Cn2cncn2)C[C@@H]2CN(S(C)(=O)=O)CC[C@@H]21 | -4.17 | 10.4 | 1.39 | 9.47 | 9.54 | -74.5 | 14.5 | -25.9 | 4.3 | 16.1 | -4.74
Clc1ccccc1C1(c2ccnc(-c3ncccn3)n2)CCNCC1 | -3.79 | 7.79 | 1.81 | 8.56 | -3.64 | -2.76 | 7.49 | -17.8 | 6.45 | 18.5 | -0.785
N#Cc1ccc(CN2CCC(c3ccnn3CCO)CC2)cc1 | -4.87 | 10.5 | -3.54 | 2.96 | 0.654 | -1.8 | -4.48 | 3.68 | 7.39 | 23.5 | -1.9
CCc1c(C(=O)N2CCCN(C(C)=O)CC2)cnn1C(C)(C)C | -5.01 | 23.7 | -6.43 | 9.75 | 3.27 | 1.08 | 6.68 | -2.15 | 7.39 | 25.9 | -9.24
CCc1nc(C2CCCN2C(=O)CCNS(C)(=O)=O)no1 (configuration not stated) | -2.77 | 27 | -4.56 | -1.58 | 3.25 | -2.03 | 19 | 21.8 | 7.92 | 23.2 | -6.19
CS(=O)(=O)N1CCC(Oc2ccc(C(=O)N3CCSCC3)cc2Cl)CC1 | -2.47 | 9.72 | 3.27 | 18.5 | 4.37 | -2.21 | 3.86 | 25.7 | 3.16 | 7.69 | -2.42
